HIF-2a inh – HIF-2a reporter inhibitors, primary screen, luminescence, 786-0 RCC cells; AID 624352, 2012; 786-0 RCC cells HIF-2a reporter, luciferase luminescence, overnight; actives 0.72% (n = 360,000); inhibition, % at 18.8 µM;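 active means inhibition of the luminescence signal of 40% or more relative to plate controls, in a single-dose primary screen at 18.75 µM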
Mdm2-MdmX inh – inhibitors of human Mdm2-MdmX association, primary screen, cell-based, luminescence, split luciferase, SaOS-2, uHTS; Protein Mdm4 (Homo sapiens) + E3 ubiquitin-protein ligase Mdm2 (Homo sapiens), …; SaOS-2 split-luciferase Mdm2/MdmX complementation; actives 3% (n = 330,000); AID 485346, 2010; inhibition, % at 8 µM;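 active means inhibition of at least 50% at 8 µM in the primary screen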
CF NFkB block – inhibitors of PAF-induced NF-kB signaling, primary screen, cell-based, GFP fluorescence, uHTS; KKLEB NF-kB-GFP reporter, GFP fluorescence overnight; inhibition, % at 5 µM; actives 0.86% (n = 360,000);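 active means at least 50% inhibition at 5 µM, scaled per plate between neutral and stimulator controls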;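 further: PAF is a Pseudomonas aeruginosa culture filtrate used as stimulus; plate controls were PAF-stimulated DMSO wells for no effect and unstimulated DMSO wells for full effect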
KKLEB tox – cytotoxicity in KKLEB CF airway cells, primary screen, cytotoxicity control for CF NF-kB inhibitor project, cell-based, uHTS, fluorescence assay plates | activity change (cytotoxicity), % at 5 µM | KKLEB CF airway cells viability, ATPlite luminescence, overnight; hits give low values; cells stimulated with P. aeruginosa culture filtrate | actives 0.36% (n = 360,000);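 active means corrected activity change at or below -50% at 5 µM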
ABHD5 PLIN5 PPI – ABHD5-PLIN5 interaction inhibitors, primary screen, cell lysate, split luciferase complementation, luminescence; actives 0.78% (n = 360,000); Split G. princeps luciferase complementation, 4 h; inhibition, % at 4 µM;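 active means inhibition above the mean inhibition across every tested compound plus 3 SD, cut at about 22% in these data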;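 further: 0% = DMSO only wells and the 100% control is not disclosed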
Target sequence (Q00G26 whole entry, looked up): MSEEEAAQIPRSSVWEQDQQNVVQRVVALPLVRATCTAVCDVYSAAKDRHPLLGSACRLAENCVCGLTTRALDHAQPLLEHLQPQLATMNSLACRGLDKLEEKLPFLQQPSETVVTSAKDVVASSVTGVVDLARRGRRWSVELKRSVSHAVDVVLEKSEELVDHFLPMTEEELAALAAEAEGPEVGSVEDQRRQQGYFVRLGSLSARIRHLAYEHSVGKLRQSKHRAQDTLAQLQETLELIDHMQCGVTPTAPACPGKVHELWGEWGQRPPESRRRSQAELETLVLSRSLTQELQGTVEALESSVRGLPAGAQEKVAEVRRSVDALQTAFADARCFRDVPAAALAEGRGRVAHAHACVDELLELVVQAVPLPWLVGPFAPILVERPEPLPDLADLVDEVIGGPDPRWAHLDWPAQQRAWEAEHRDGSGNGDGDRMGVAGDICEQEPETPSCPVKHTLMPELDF
Target sequence (Q8WTS1 whole entry, looked up): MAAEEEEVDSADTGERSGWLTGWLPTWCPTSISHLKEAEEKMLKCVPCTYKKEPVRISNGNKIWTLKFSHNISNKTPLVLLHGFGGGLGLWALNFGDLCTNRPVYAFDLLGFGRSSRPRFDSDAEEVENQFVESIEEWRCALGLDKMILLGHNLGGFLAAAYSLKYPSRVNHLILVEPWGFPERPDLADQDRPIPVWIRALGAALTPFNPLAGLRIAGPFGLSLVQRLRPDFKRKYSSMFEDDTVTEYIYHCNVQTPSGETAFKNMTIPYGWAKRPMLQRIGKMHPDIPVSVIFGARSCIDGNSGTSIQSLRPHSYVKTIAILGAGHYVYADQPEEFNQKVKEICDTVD
Peg3 prom inh – Peg3 promoter-driven luciferase inhibitors, primary screen, cell-based, HeLa, luciferase luminescence; HeLa PEG-Prom luciferase reporter, overnight; inhibition, % at 20 µM; actives 1.7% (n = 360,000); AID 588405, 2011;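 active means inhibition of at least 50% at 20 µM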
Mdm2 MdmX conf – Mdm2-MdmX complex disruptors, retested hits, confirmation, luminescence, single concentration | shares compounds with Mdm2-MdmX inh | Mdm2-MdmX binding, luminescent assay | inhibition, % at 8 µM | actives 55% (n = 10,000) | AID 489028, 2010; in the data active means inhibition above about 40%
FLuc counter – full-length luciferase signal inhibition, confirmation, counter-screen for Mdm2/MdmX interaction inhibitor project, cell-based, single concentration, SaOS-2; inhibition, % at 8 µM; SaOS-2 full-length luciferase counterscreen, luminescence; shares compounds with Mdm2-MdmX inh; actives 77% (n = 6,200); AID 504607, 2011;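 active means mean inhibition at 8 µM reaching about 37%, which flags the compound as non-specific, limit read from the data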;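 further: p53-null SaOS-2 cells with luciferase driven by a doxycycline-inducible promoter; compound on cells about two nights before reading with doxycycline added after day one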
Starred values were filed as active, the others as inactive; / = no result given. Rows were chosen to be rich in hits. Some 4.6% of all compounds tested hit in one or more screens of this group.

SMILES	HIF-2a inh	Mdm2-MdmX inh	CF NFkB block	KKLEB tox	ABHD5 PLIN5 PPI	Peg3 prom inh	Mdm2 MdmX conf	FLuc counter
COc1ccc([C@@H]2[C@@H]3C(=O)N(C(C)(C)C)C(=O)[C@@H]3[C@]3(Cc4ccccc4)C(=O)N(c4ccc(C(F)(F)F)cc4)C(=O)N23)cc1	-25	85*	28	-29	-13	-5	90*	28
O=C(Nc1cccc([N+](=O)[O-])c1)c1cc2ccccc2cc1O	-271	93*	60*	-52*	-2	-257	75*	31
CCN(C(=O)COC(=O)CCC(=O)c1ccc(Cl)cc1)c1c(N)n(Cc2ccccc2)c(=O)[nH]c1=O	0	/	4	16	2	-10	/	/
O=C(N/N=C/c1ccc(Br)s1)c1c[nH]c2ccccc12	-284	-22	-41	10	-4	-178	/	/
O=C(N/N=C/c1cccc(O)c1)c1ccc(COc2cccc3cccnc23)cc1	-15	54*	2	7	0	-13	23	/
Cc1ccc(F)c(S(=O)(=O)NC(=O)C2(C)CCN2C(=O)c2ccccc2)c1 (stereo not drawn)	4	/	-5	-11	-5	-4	/	/
CCCCC(=O)NC(c1ccco1)c1cc(Cl)c2cccnc2c1O (stereo not drawn)	35	63*	21	-12	7	49	56*	29
O=C1CC(=O)CC(c2ccccc2)C1	9	-5	-2	1	-3	10	/	/
CCCCCn1c(N)c(-c2nc3ccccc3o2)c2c([N+](=O)[O-])nn(C)c(=O)c21	-5	/	-28	4	-2	6	/	/
O=C(Nc1ccccc1Cl)c1cc(C2CCCN(C(=O)c3ccccc3)C2)on1 (stereo not drawn)	-30	/	18	-13	9	-16	/	/
Cc1cc(Nc2ccc(Cl)cc2)nc(NCc2ccccc2)n1	8	63*	33	-35	18	47	42*	75*
CCN1CCN(C(=O)CSc2cc(=O)n(CC)c3ccccc23)CC1	-3	52*	-70	3	1	4	41*	76*
CC[C@]12c3[nH]c4ccc(Cl)cc4c3CCN1C(=O)[C@@H](CC(=O)NCC13CC4CC(CC(C4)C1)C3)C[C@@H]2C(=O)N1CCN(C(=O)c2ccco2)CC1	-24	87*	16	-7	18	67*	41*	38*
Cc1ccc2c(c1)C(=O)N1c3cc(C)c(C)cc3NC(=O)C1C(=O)N2 (stereo not drawn)	3	/	-10	1	6	5	/	/
COc1cc(O)cc(O)c1C(=O)/C=C/c1ccccc1	26	52*	52*	-12	12	24	29	/
Nc1ccccc1C(=O)NN=Cc1cccnc1	-150	/	-1	-3	-6	-113	/	/
COc1ccc(CNC(=O)CN(C(=O)c2csnn2)c2cccc(C(C)=O)c2)cc1	2	14	-5	3	-2	7	/	/
Cc1[nH]c2ccc(C(=O)N3CCN(c4cccc(Cl)c4)CC3)cc2c1C	-11	51*	40	-10	-6	-19	57*	56*
C[C@H]1CN(S(=O)C(C)(C)C)[C@H](CCO)/C1=C\c1ccccc1 (stereo partly drawn)	0	/	12	-4	-4	13	/	/
COc1cc(CNC(=O)Nc2nc(C(N)CCc3ccccc3)cs2)cc(OC)c1OC (stereo not drawn)	2	/	13	-17	5	40	/	/
COc1ccc(/C(N)=N/OC(=O)c2c(-c3ccccc3Cl)noc2C)cc1OC	11	100*	0	-14	-5	40	96*	96*
CCOc1ccc(-c2nnn(CC(=O)NCc3ccc(C)cc3)n2)cc1	7	29	12	-10	4	22	/	/
Oc1ccc(-c2[nH]ncc2-c2ccc(Br)cc2)c(O)c1	13	56*	14	-7	-9	38	20	/
COc1ccc(C2=Nn3c(nnc3-c3cc(C)[nH]n3)SC2)cc1	12	60*	-5	-7	-1	10	41*	100*
CS(=O)(=O)c1ccc(C(=O)OCC(=O)NC(=O)C2CCCCC2)cc1[N+](=O)[O-]	18	50*	74*	-20	13	98*	18	/
SMILES	HIF-2a inh	Mdm2-MdmX inh	CF NFkB block	KKLEB tox	ABHD5 PLIN5 PPI	Peg3 prom inh	Mdm2 MdmX conf	FLuc counter
O=S(=O)(c1ccc(NC(=S)N/N=C/c2ccc(Oc3ccccc3)cc2)cc1)N1CCOCC1	10	64*	14	-15	-2	9	38	85*
O=c1[nH]c(C(Cl)(Cl)Cl)nc2ccc3ccccc3c12	-83	-15	-7	-1	9	-31	/	/
NC1=NC(=O)/C(=C/c2cccc(F)c2)S1	-7	20	27	3	1	-7	/	/
O=[N+]([O-])c1ccc(NN=Cc2cccc3ccccc23)nc1	-72	/	-58	-5	-5	-72	/	/
COc1cccc(C2CC(=O)Nc3cc(C)c(C)cc32)c1 (stereo not drawn)	14	/	14	-14	2	33	/	/
O=C1C(Cl)=C(NCCN2CCOCC2)C(=O)c2ccccc21	-7	3	12	4	-16	-23	/	/
COc1cc2c(cc1NC(=O)c1cc(-c3ccncc3)nc3ccc(C)cc13)oc1ccccc12	-3	51*	-8	-5	0	10	9	/
Cc1cccc(NC(=O)COC(=O)c2nn(-c3ccccc3C(F)(F)F)cc2O)c1C	6	/	13	-1	5	14	/	/
COc1cccc(/C=N\NC(=O)c2ccc(Cn3cc(Br)c([N+](=O)[O-])n3)o2)c1O	-80	59*	22	-13	17	34	74*	43*
COC(=O)N1C(=O)[C@@](CC(C)C)(c2ccccc2)N1C(=O)OC	/	51*	/	/	/	/	14	/
Cc1[nH]c2ccccc2c1/C=C/c1nc2ccccc2c(=O)n1-c1ccc([N+](=O)[O-])cc1	7	64*	7	-20	-1	29	-16	/
Nc1ccc2cccc(O)c2c1	-30	/	22	-13	1	-273	/	/

Assay outcomes (PubChem BioAssay)
